# This excerpt belongs to a sample that is enriched for hits.
# LmPK inhibitor = qHTS Assay for Inhibitors of Leishmania Mexicana Pyruvate Kinase (LmPK); Q27686; purified LmPK, Kinase-Glo ATP luminescence, 1 h; Potency, µM (highest dose often 57.5 µM), for inactives: at the highest dose activity change, negative = inhibition, actives largely listed as inhibitors; 290,000 tested, 0.37% active; AID 1721, 2009; also: potency is read from the fitted curve at half-maximal effect; % is scaled to controls: 0 for no effect and ±100 for the full control effect
# Target sequence (Q27686 whole entry, looked up): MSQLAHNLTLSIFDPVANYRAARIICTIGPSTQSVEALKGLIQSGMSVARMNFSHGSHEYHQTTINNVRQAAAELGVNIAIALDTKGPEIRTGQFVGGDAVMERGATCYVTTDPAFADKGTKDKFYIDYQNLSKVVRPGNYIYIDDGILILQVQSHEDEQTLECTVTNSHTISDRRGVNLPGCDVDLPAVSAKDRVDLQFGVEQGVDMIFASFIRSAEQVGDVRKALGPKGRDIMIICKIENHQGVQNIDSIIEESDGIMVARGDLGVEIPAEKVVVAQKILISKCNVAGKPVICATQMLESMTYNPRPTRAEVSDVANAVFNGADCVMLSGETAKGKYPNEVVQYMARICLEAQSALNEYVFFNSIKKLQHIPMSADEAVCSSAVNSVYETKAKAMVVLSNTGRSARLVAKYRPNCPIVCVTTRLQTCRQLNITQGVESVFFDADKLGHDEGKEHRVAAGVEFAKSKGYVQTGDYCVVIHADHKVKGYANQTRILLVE
#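 ATP generated from ADP (0.1 mM) and PEP (0.5 mM) by 0.1 nM LmPK over 1 h at room temperature (pH 7.2 imidazole buffer) was detected by coupled luciferase luminescence. Values were normalized to uninhibited and no-enzyme wells.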
# Tb PYK inh = qHTS of Trypanosoma Brucei Inhibitors; pyruvate kinase (Trypanosoma brucei), Q57TT1; TbPYK enzyme, Kinase-Glo Plus ATP luminescence, 45 min; Potency, µM (titrated, usually from 76.8 µM), without a hit: top-dose activity, negative = inhibition, hits mostly inhibitors; 410,000 tested, 0.12% active; also: potency is read from the fitted curve at half-maximal effect; % is scaled to controls: 0 for no effect and ±100 for the full control effect; nearly all actives have a fitted effect of over 50% in size
#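 Assay buffer: 50 mM TEA pH 7.2, 100 mM KCl, 10 mM MgCl2, 0.05% BSA, 0.01% Tween-20. Pyruvate kinase from T. brucei plus substrate met compound, then ADP (130 uM final). Luminescence was read post 45 min RT.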
# CHX counter = Cycloheximide Counterscreen for Small Molecule Inhibitors of Shiga Toxin | cell reporter, cycloheximide protein synthesis inhibition counterscreen | max response, % | 300,000 tested, 12% active | AID 2314, 2010; in the data active = max response mostly above about 13%, no sharp cut-off; inactive = mostly below about 14%; also: read at 38.3 µM for the half of the compounds with a filed dose; 0% is about no effect
# Giardia FBPA inh-1 = qHTS Assay for Inhibitors of Fructose-1,6-bisphosphate Aldolase from Giardia Lamblia; 290,000 tested, 0.71% active; purified Giardia FBPA; A8B2U2; AID 2451, 2010; Potency, µM (doses to about 59.6 µM), for inactives: at the top dose activity, negative = inhibition, usual class: inhibitors; also: potency is read from the fitted curve at half-maximal effect; % is scaled to controls: 0 for no effect and ±100 for the full control effect; nearly all actives have a fitted effect of over 55% in size
#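 Giardia FBPA (40 nM reagent) was preincubated 10 min at RT with compound (up to 57.5 uM final), then substrate plus GAPDH/TPI/NAD/arsenate coupling system with diaphorase/resazurin was added; resorufin fluorescence (525/598 nm) was read after 20 min.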
# RE007 growth inh = qHTS Assay for Inhibitors of the HIV-1 protein Vpr; Potency, µM (top dose mostly 92.2 µM), inactives show top-dose activity change, negative = less growth, actives largely listed as inhibitors; S. pombe RE007 Vpr strain, BacTiter-Glo ATP luminescence, 24 h; 360,000 tested, 0.21% active; AID 651644, 2012; active = well fitted falling curve with a large enough effect; inconclusive = small, poorly fitted or top-dose-only effect; inactive = no such curve, though single readings can be large or run the other way; also: potency is read from the fitted curve at half-maximal effect; % is scaled to controls: 0 for no effect and ±100 for the full control effect; nearly all actives have a fitted effect of over 50% in size
#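 Fission yeast strain RE007, carrying one chromosomally integrated HIV-1 vpr copy, was seeded at OD 0.01 in PMG+AL medium with 23 nL pinned compound. After 24 h at 30 °C and 99% humidity, viability was read by BacTiter-Glo luminescence.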
# Shiga toxin inh = A qHTS for Small Molecule Inhibitors of Shiga Toxin. Vero cells, Shiga toxin protein synthesis inhibition reporter. AID 2315, 2010. inhibition, % at 38.7 µM. 290,000 tested, 9.2% active; in the data active = inhibition mostly above about 28%, no sharp cut-off; inactive = mostly below about 43%; also: 0% is about no effect
# Giardia growth = qHTS Assay for Inhibitors of Fructose-1,6-bisphosphate Aldolase from Giardia Lamblia: Giardia lamblia growth inhibition; shares compounds with Giardia FBPA inh-1; Giardia lamblia trophozoite growth inhibition; Potency, µM (titrated, usually from 57.5 µM), for the others: at the highest dose activity change, negative = inhibition, most hits filed as inhibitors; 1,500 tested, 5% active; AID 2785, 2010;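 also: potency is read from the fitted curve at half-maximal effect; trophozoites exposed to compound for 48 h at 37 °C; % is scaled to controls: 0 for no effect and ±100 for the full control effect; nearly all actives have a fitted effect of over 70% in size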
# Mammalian tox = qHTS Assay for Inhibitors of Fructose-1,6-bisphosphate Aldolase from Giardia Lamblia: Mammalian cellular toxicity; AID 2786, 2010; mammalian cell viability counter-screen, qHTS; shares compounds with Giardia FBPA inh-1; Potency, µM (doses to about 57.5 µM), for inactives: top-dose viability change, negative = toxicity, most hits filed as inhibitors; 1,500 tested, 4% active;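 also: Chinese hamster ovary cells used as mammalian cytotoxicity surrogate; viability measured as cellular ATP by luminescence; potency is read from the fitted curve at half-maximal effect; compound exposure lasted 48 h before reading; % is scaled to controls: 0 for no effect and ±100 for the full control effect; nearly all actives have a fitted effect of over 60% in size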
# Giardia FBPA inh-2 = qHTS Assay for Inhibitors of Fructose-1,6-bisphosphate Aldolase from Giardia Lamblia: Primary screen confirmation; Potency, µM (series often up to 57.5 µM), inactives show top-dose activity change, negative = inhibition, actives largely listed as inhibitors; 1,500 tested, 5% active; purified Giardia aldolase enzyme activity, qHTS; shares compounds with Giardia FBPA inh-1; also: potency is read from the fitted curve at half-maximal effect; % is scaled to controls: 0 for no effect and ±100 for the full control effect; nearly all actives have a fitted effect of over 45% in size
# Rabbit FBPA inh = qHTS Assay for Inhibitors of Fructose-1,6-bisphosphate Aldolase from Giardia Lamblia: Rabbit FBPA Selectivity. shares compounds with Giardia FBPA inh-1. 1,500 tested, 4% active. Potency, µM (series often up to 57.5 µM), for inactives: at the highest dose activity, negative = inhibition, most hits filed as inhibitors. Rabbit muscle FBPA enzyme inhibition, selectivity counter-screen; also: potency is read from the fitted curve at half-maximal effect; % is scaled to controls: 0 for no effect and ±100 for the full control effect; nearly all actives have a fitted effect of over 60% in size
# GAPDH coupling = qHTS Assay for Inhibitors of Fructose-1,6-bisphosphate Aldolase from Giardia Lamblia: Coupling assay counterscreen confirmation | 1,500 tested, 6% active | GAPDH coupling enzyme counterscreen, biochemical, qHTS | Potency, µM (top dose mostly 57.5 µM), for the others: at the top dose activity change, negative = inhibition, usual class: inhibitors | shares compounds with Giardia FBPA inh-1; also: potency is read from the fitted curve at half-maximal effect; % is scaled to controls: 0 for no effect and ±100 for the full control effect; nearly all actives have a fitted effect of over 55% in size
# An asterisk follows results filed as active; ? = inconclusive; . = no result given; [ ] = remark or other dose. Unless noted, calls follow the shape of the dose curve; as a rule, active = well fitted curve in the direction sought with a large enough effect; inconclusive = small, poorly fitted or top-dose-only effect, or another doubt; inactive = no such curve, though single readings can be large; an effect the other way counts as inactive or inconclusive.
SMILES,LmPK inhibitor,Tb PYK inh,CHX counter,Giardia FBPA inh-1,RE007 growth inh,Shiga toxin inh,Giardia growth,Mammalian tox,Giardia FBPA inh-2,Rabbit FBPA inh,GAPDH coupling
O=C(/C=C/c1cccc(F)c1)OCC(=O)N1CCCc2ccccc21,.,-3.1%,.,.,-0.2%,.,.,.,.,.,.
O=C(c1ccccc1Cl)N1CCCCC1CCN1CCCCC1 (stereo unspecified),.,1.8%,.,.,.,.,.,.,.,.,.
CC(C)c1ccccc1OCC(O)CN1CCN(S(=O)(=O)c2ccc([N+](=O)[O-])cc2)CC1 (stereo unspecified),-3.8%,3.0%,-1.5,17.8µM*,8.3%,-2.2,5.62µM*,2.5%,-4.3%,-11.0%,-7.5%
CCC(=O)Nc1sc2c(c1C(=O)OC)CCN(Cc1ccccc1)C2,1.2%,3.5%,-1.1,12.6µM*,-3.4%,-2.5,-4.2%,-20.9%,-6.5%,1.4%,-22.1%
COc1ccc(CNc2nc3nc(C)c(Cl)c(C)n3n2)cc1OC,.,2.6%,.,.,-1.4%,.,.,.,.,.,.
O=C(O)CC(Cn1[nH]nnc1=S)c1ccccc1 (stereo unspecified),3.9%,?,-4.7,15.8µM*,11.8%,16.0,66.0%,-9.4%,-11.6%,3.7%,7.3%
COc1ccc(/C(N)=N/OC(=O)c2cccc([N+](=O)[O-])c2C)cc1OC,0.9%,-3.0%,-3.0,-2.8%,2.7%,-8.3,.,.,.,.,.
CC1CCCN(S(=O)(=O)c2ccc(C(=O)Nc3nnc(C4=COCCO4)o3)cc2)C1 (stereo unspecified),4.8%,.,0.8,28.2µM*,.,2.3,-3.3%,13.6%,10.9%,10.2%,15.3%
CN1CCN(C(c2cccnc2)c2ccc3cccnc3c2O)CC1 (stereo unspecified),33.4%,136.6%,6.2,?,-12.2%,6.3,-14.1%[38.3 µM],-11.0%,?,-29.5%,-7.6%
COc1cc(C(=O)NCC2CCCO2)ccc1OCc1ccc(Cl)cc1 (stereo unspecified),.,-0.2%,.,.,-18.2%,.,.,.,.,.,.
COc1ccc(CN2CCN(Cc3c[nH]c4ccccc34)CC2)c(OC)c1,.,-4.7%,.,.,-13.6%,.,.,.,.,.,.
COc1cc(-c2nc(Cn3nnc(C(=O)Nc4ccc(C)cc4C)c3C)c(C)o2)cc(OC)c1OC,.,5.4%,.,.,.,.,.,.,.,.,.
CC1CCCCN1S(=O)(=O)c1ccc(C(=O)Nc2nnc(-c3ccccn3)o2)cc1 (stereo unspecified),4.7%[11.5 µM],-6.1%,-3.7,17.7µM*,-10.7%,-5.4,24.3%,9.9%,22.7%,22.3%,-0.3%
Cc1cc(=O)[nH]c(SCC(=O)c2ccc(O)c(O)c2)n1,16.5%,-4.3%,-1.5,8.91µM*,3.6%,8.3,?,12.3%,?,-27.4%,-4.0%

# Compound activity deposited in PubChem BioAssay by National Center for Advancing Translational Sciences (NCATS).
